Experimental data published in PubChem BioAssay AID1626 (SRMLSC, 2009).
Among all 220,000 compounds or so, about 2,000 (0.91%) were called active. Roughly 2% stayed inconclusive and do not appear here. Cut-off read from the data, not from the text of the source: inconclusive = inhibition above about 80% without an active follow-up result; inactive = below that; test concentration not stated here. A selection follows. Entries with a potency or affinity are not part of this list.

Assay: M. tuberculosis H37Rv growth inhibitors, H37Rv strain (AID 1626);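 note: bacteria incubated seven days before Alamar blue readout; 0% = bacteria only wells and 100% = bacteria with antibiotic wells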
Details: stronger effect = higher value, concentration not given here

| SMILES | inhibition |
| --- | --- |
| O=C(CSc1ncccn1)Nc1ccc2c(c1)CCC2 | 76% (inactive) |
| CCOC(=O)c1sc(=S)n(C)c1NC(=O)c1ccc(C(C)(C)C)cc1 | 79.7% (inactive) |
| Oc1ccc(-c2nc3ccccc3s2)cc1 | 59.6% (inactive) |
| CCCOc1ccc(C(CC(=O)O)NC(=O)c2ccc3c(c2)OCO3)cc1 (configuration not stated) | 3.69% (inactive) |
| COc1ccc(-c2ocnc2C(=O)N2CCN(C(c3ccccc3)c3ccccc3)CC2)cc1 | -4.16% (inactive) |
| O=C(NNC(=O)C1CCCO1)c1ccccc1Cl (configuration not stated) | -7.82% (inactive) |
| CCN(CC)S(=O)(=O)c1ccc(-c2nnc(SCC(=O)N3c4ccccc4CC3C)n2CC)cc1 (configuration not stated) | 5% (inactive) |
| CCC(CC)c1nnc(NC(=O)CCCN2C(=O)c3ccccc3C2=O)s1 | -6.94% (inactive) |
| O=C(CN1CCCC1)Nc1ccc(OCc2ccccc2)cc1 | -0.61% (inactive) |
| O=C(CN1CCN(c2ccccc2)CC1)Nc1ccc(OCc2ccccc2)cc1 | -8.11% (inactive) |
| COc1ccc(CNC(=O)C2Cc3ccccc3CN2C(=O)c2ccco2)cc1 (configuration not stated) | -0.615% (inactive) |
| COCCNC(=O)c1ccc(CS(=O)(=O)c2ccc(C)cc2)o1 | -5.24% (inactive) |
| COC(=O)c1ccc2nc(NC(=O)CN3C(=O)CCC3=O)sc2c1 | -25.1% (inactive) |
| Cc1ccc(C(=O)NCCSC(C)(C)C)cc1 | 2.64% (inactive) |
| Cc1ccc(SCCNC(=O)c2ccc(C)c([N+](=O)[O-])c2)cc1 | -5.78% (inactive) |
| Cc1ccc2c(c1)-c1[nH]c(=S)ncc1CS2 | 3.39% (inactive) |
| COc1ccc(-c2cc(C(F)(F)F)nc(SCC(=O)NCc3cccs3)n2)cc1OC | 0.43% (inactive) |
| Cc1cc(OCC(=O)N(Cc2ccco2)C2CCS(=O)(=O)C2)ccc1Cl (configuration not stated) | -8.25% (inactive) |
| O=C(COC(=O)/C=C/c1ccc(F)cc1)NCc1ccco1 | -4.03% (inactive) |
| O=C(CCCn1cc([N+](=O)[O-])cn1)NC1CCCCCC1 | 5.99% (inactive) |
| CS(=O)(=O)c1cccc(C(=O)NCc2ccc(F)cc2)c1 | 9.82% (inactive) |
| Cc1ccc(-c2cc(C(F)F)n3ncc(C(=O)Nc4c(C)nn(Cc5c(Cl)cccc5Cl)c4C)c3n2)cc1 | 57.7% (inactive) |
| Cc1nn(Cc2c(Cl)cccc2Cl)c(C)c1NC(=O)c1cnn2c(C(F)F)cc(-c3ccccc3)nc12 | 49.7% (inactive) |

| SMILES | inhibition |
| --- | --- |
| COc1ccccc1NC(=O)CSC1=NCCN1 | -6.91% (inactive) |
| C=CCN1CN(S(=O)(=O)c2cccs2)c2nc3ccccc3nc21 | -3.39% (inactive) |
| Cc1ccccc1OCCCCCn1ccnc1 | 5.71% (inactive) |
| Cc1ccc(C)c(OCCCCCn2ccnc2)c1 | -10.5% (inactive) |
| Cc1cccc(C(C)(C)C)c1OCCn1ccnc1 | -11% (inactive) |
| Clc1ccccc1OCCCCn1ccnc1 | 2.53% (inactive) |
| COc1ccccc1NC(=O)N1CCN(CCc2ccccc2)CC1 | -2.85% (inactive) |
| CC(=O)OCC1OC(OC(C)=O)C(NC(=O)c2cccnc2)C(OC(C)=O)C1OC(C)=O (configuration not stated) | -0.72% (inactive) |
| CCCCN(C(=O)c1cc2ccccc2o1)c1c(N)n(CC(C)C)c(=O)[nH]c1=O | 9.87% (inactive) |
| Cc1[nH]n2c(=O)c3c(nc2c1-c1cccc2ccccc12)CCC3 | -8.68% (inactive) |
| COc1ccc(-c2c(C)[nH]n3c(=O)c(Cc4ccccc4)c(C)nc23)cc1OC | 38.6% (inactive) |
| Cc1ccc(-c2[nH]n3c(=O)c4c(nc3c2C)CCCC4)cc1 | 5.52% (inactive) |
| COc1ccc(-c2c(C)[nH]n3c(=O)c(Cc4ccccc4)c(C)nc23)cc1 | 70.9% (inactive) |
| O=c1c2c(nc3c(-c4ccccc4)c[nH]n13)CCC2 | 2.63% (inactive) |
| COc1cccc(N=Nc2c(N)[nH]n3c(=O)c4c(nc23)CCCC4)c1 | 19.3% (inactive) |
| O=c1c2c(nc3c(-c4ccccc4)c[nH]n13)CCCC2 | 14.2% (inactive) |
| Nc1[nH]n2c(=O)c3c(nc2c1N=Nc1ccccc1)CCCC3 | 79.3% (inactive) |
| CC(=O)Nc1ccc2c(CSc3nnc(-c4cccnc4)n3-c3ccc(C)cc3C)cc(=O)oc2c1 | -5.62% (inactive) |
| Cc1ccc(CNC(=O)CSc2nc(C)cc(C)c2C#N)cc1 | -9.02% (inactive) |
| C/C(=N\NC(=O)C1(C)NC(C)(C)Cc2ccccc21)c1ccccc1 (configuration not stated) | 1.17% (inactive) |
| COc1ccc(C(=O)Nc2ccc(N3CCN(c4ccc(OC)cc4)CC3)c(C#N)c2)cc1 | -7.83% (inactive) |
| COc1ccc(-n2c(=S)[nH]c3cc(C(=O)NCCCN4CCCC4=O)ccc3c2=O)cc1OC | -1.47% (inactive) |
| CC(=O)COC(=O)CNC(=O)c1ccc(Br)cc1 | -5.11% (inactive) |

| SMILES | inhibition |
| --- | --- |
| Cc1cccc(N(Cc2cc3ccccc3[nH]c2=O)C(=O)c2ccco2)c1C | 4.31% (inactive) |
| COc1ccc(NC(=O)CCOc2ccccc2)c(OC)c1 | -0.51% (inactive) |
| COC(=O)c1cccc(NC(=O)CCCOc2cccc(C)c2)c1 | -9.57% (inactive) |
| O=C(CCCCCNC(=S)Nc1ccccc1)C[N+](=O)[O-] | -1.95% (inactive) |
| Cc1[nH]n2c(=O)c3c(nc2c1-c1ccccc1)CCC3 | 3.85% (inactive) |
| Cc1c(-c2ccccc2)[nH]n2c(=O)c3c(nc12)CCCC3 | 6.84% (inactive) |
| CN(C)c1cc(-c2cccc([N+](=O)[O-])c2)oc(=O)c1Cl | 1.64% (inactive) |
| Cc1ccc(C(=O)N[C@@H](C)CN2C3=NC[C@H](Cc4ccccc4)N3C[C@H]2Cc2ccc(O)cc2)cc1Br | 21.4% (inactive) |
| COc1ccc(C[C@@H]2CN3C(=NC[C@@H]3C)N2C[C@H](C)NC(=O)c2ccc(C)c(Br)c2)cc1 | 8.27% (inactive) |
| Cc1ccc(C(=O)NCCN2C3=NC[C@@H](Cc4ccccc4)N3C[C@H]2Cc2ccc(O)cc2)cc1Br | 40.7% (inactive) |
| Cc1ccc(C(=O)NCCN2C3=NC[C@H](Cc4ccc(O)cc4)N3C[C@H]2Cc2ccc(O)cc2)cc1Br | 13.6% (inactive) |
| Cc1cc(=O)oc(C)c1C(=O)Nc1cccc(F)c1 | -6.13% (inactive) |
| CNC(=S)Nc1cccc(C(C)=O)c1 | -3.56% (inactive) |
| Cc1ccc(N=C2NC(=O)/C(=C/c3cccnc3)S2)c(C)c1 | 20.4% (inactive) |
| COCCCn1c(SCc2cccc(OC)c2)nc2cc(OC)c(OC)cc2c1=N | 6.91% (inactive) |
| COc1cc2nc(SCc3ccc(F)cc3)n(Cc3cccs3)c(=N)c2cc1OC | 8.63% (inactive) |
| COCCCn1c(SCc2ccccc2)nc2cc(OC)c(OC)cc2c1=N | 0.99% (inactive) |
| COc1ccc(-c2nc(Cn3c(SCc4ccc(F)cc4)nc4ccncc43)c(C)o2)cc1OC | 67.8% (inactive) |
| COCCCn1c(SCc2ccc(OC)cc2)nc2cc(OC)c(OC)cc2c1=N | 1.79% (inactive) |
| COc1cc2nc(SCc3ccc(Cl)cc3Cl)n(Cc3cccs3)c(=N)c2cc1OC | 11.9% (inactive) |
| COc1cc2nc(SCc3ccc(C(F)(F)F)cc3)n(Cc3cccs3)c(=N)c2cc1OC | -5.09% (inactive) |
| COc1ccc(-c2nc(Cn3c(SCc4cccc(F)c4)nc4ccncc43)c(C)o2)cc1OC | 55.2% (inactive) |
| O=C(C(=O)N1CCc2ccccc2C1)c1cn(CC(=O)N2CCOCC2)c2ccccc12 | -0.84% (inactive) |

| SMILES | inhibition |
| --- | --- |
| CCOC(=O)/C=C(\C)N1N=C(c2ccccc2)CC1c1ccccc1 (configuration not stated) | 33.1% (inactive) |
| C=CCOc1ccccc1CNCCc1ccc(S(N)(=O)=O)cc1 | 0.31% (inactive) |
| CCOC(=O)c1cccc(NC(=S)NCc2ccc(C)cc2)c1 | 2.33% (inactive) |
| COCCNC(=O)c1cccc(C)c1[N+](=O)[O-] | 3.44% (inactive) |
| CC1CC1C(=O)OCC(=O)Nc1cccc(S(=O)(=O)NC2=NCCCCC2)c1 (configuration not stated) | -7.4% (inactive) |
| COc1ccc(CCNC(=O)C2CC3Cn4c(nc5ccccc54)C3N2Cc2ccccc2)cc1 (configuration not stated) | -0.23% (inactive) |
| Cc1ccc(S(=O)(=O)CCC(=O)OCC(=O)N2CC(=O)Nc3ccccc32)cc1 | -1.54% (inactive) |
| COc1ccc(-n2c(SCC(=O)Nc3cc(C(=O)O)ccc3C)nc3ccccc3c2=O)cc1Cl | -8.45% (inactive) |
| CN1/C(=C\C(=O)c2cncc(Br)c2)C(C)(C)c2ccccc21 | 25.1% (inactive) |
| CN1/C(=C\C(=O)c2cccnc2)C(C)(C)c2ccccc21 | -3.35% (inactive) |
| COc1ccc2nc3oc(C(=O)N4CCC5(CC4)OCCO5)cc3cc2c1 | 5.85% (inactive) |
| Cc1ccc2cc3cc(C(=O)N4CCC5(CC4)OCCO5)oc3nc2c1 | -1.4% (inactive) |
| CCN(C(=O)CSc1cc(C)c2cccc(C)c2n1)C1CCS(=O)(=O)C1 (configuration not stated) | 1.8% (inactive) |
| O=C(CCC1CCCN(C(=O)CC2=CCCCC2)C1)N1CCN(c2ccccn2)CC1 (configuration not stated) | 8.51% (inactive) |
| CCSc1nnc([C@H](Cc2ccccc2)NC(=O)OC(C)(C)C)o1 | 14.6% (inactive) |
| COc1ccc(CCNC(=O)NC23CC4CC(CC(C4)C2)C3)cc1OC | -2.6% (inactive) |
| O=C(NCCCO)NC12CC3CC(CC(C3)C1)C2 | 1.78% (inactive) |
| NS(=O)(=O)c1ccc(CCNC(=O)NC23CC4CC(CC(C4)C2)C3)cc1 | 3.03% (inactive) |
| O=C(NCCC1=CCCCC1)NC1CCCCC1 | -1.65% (inactive) |
| CCOC(=O)c1cc(-c2ccccc2)nn1-c1ccccn1 | -4.13% (inactive) |
| C#CCOCCOCCOCCNc1nc(N2CCOCC2)nc(N2CCN(C(=O)Cn3cc(CCCN=C(N)N)nn3)CC2)n1 | -13.8% (inactive) |
| CCN(CC)C(=O)c1cc2c(=O)c3cc(F)ccc3oc2nc1C | 1.36% (inactive) |
| Cc1ccc(Nc2nc3ccccc3n3nnnc23)cc1 | -0.03% (inactive) |
